Some test systems named below: NCI-H23 lung; NCI-H226 lung; NCI-H322M lung; HOP-62 NSCLC; NCI-H460 lung; HOP-92 NSCLC; NCI-H522 lung; A549/ATCC NSCLC; 786-0 renal; COLO 205 colon; DU-145 prostate; K-562 leukemia; MALME-3M melanoma; MDA-MB-231 breast; RXF 393 renal; SF-268 CNS; SF-295 CNS; SF-539 CNS; UACC-257 melanoma; M14 melanoma.
Assay in all cases: NCI-60 one-dose screen, 48 h (100 = growth as untreated, 0 = no growth, -100 = all killed)
Common to all, as to details: 10 µM unless noted

Compounds without any hit were thinned out: in the full panel of roughly 83,000, 20% have a hit.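 Cell lines were cultured in 96-well plates, exposed to a single compound concentration, and assessed for percent growth 48 hours later.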 Values without a mark were called inactive. Calls of active or inactive are those of the source. How the source made its calls: active means growth percent below 10; inactive means the rest.

`COc1cc(-c2cncn2-c2ccc(-c3nc4ccc(F)cc4s3)cc2)ccc1F`: the growth is 71% with NCI-H23 lung; 85.2% in the experiment on NCI-H226 lung; 103% in the experiment on NCI-H322M lung; 102% with HOP-62 NSCLC; 35.4% with NCI-H460 lung; 94.3% in the experiment on HOP-92 NSCLC. The growth with NCI-H522 lung is 55.9%; in the experiment with A549/ATCC NSCLC it was 69.1%; in the experiment on 786-0 renal, 90.8%; with COLO 205 colon it was 82.7%; with DU-145 prostate, -7.18% (active); in the experiment on K-562 leukemia it was 62.8%. The growth with MALME-3M melanoma was 99.3%; in the experiment on MDA-MB-231 breast it was 103%; in the experiment with RXF 393 renal it was 52.5%; with SF-268 CNS it was 81.3%; in the experiment with SF-295 CNS it was 90%; in the experiment with SF-539 CNS, 92.8%. Moreover, the growth in the experiment with UACC-257 melanoma is 79.7%.

Turning to `C=C1C(=O)O[C@H]2[C@H]1CC/C(COC(=O)C(=O)c1cn(C)c3ccc(Cl)cc13)=C\CC[C@@]1(C)O[C@@H]21`, the growth in the experiment with NCI-H23 lung was -60.1% (active); in the experiment with NCI-H226 lung, -71.4% (active); in the experiment with NCI-H322M lung, -68.9% (active); in the experiment with HOP-62 NSCLC, -70.1% (active); in the experiment with NCI-H460 lung, -69.8% (active); with HOP-92 NSCLC it was -82.9% (active). Moreover, the growth in the experiment with NCI-H522 lung is -65.8% (active); in the experiment on A549/ATCC NSCLC, -62.5% (active); with 786-0 renal it was -97.6% (active); in the experiment on COLO 205 colon, -64.7% (active); in the experiment on DU-145 prostate, -96% (active); with K-562 leukemia it was 3.09% (active). The growth with MALME-3M melanoma is -65.6% (active); in the experiment with MDA-MB-231 breast it was -68.7% (active); with RXF 393 renal it was -97% (active); in the experiment on SF-268 CNS, -65.1% (active); with SF-295 CNS it was -65.4% (active); with SF-539 CNS, -70.9% (active). The growth was -84.1% (active) in the experiment on UACC-257 melanoma and -77.3% (active) in the experiment on M14 melanoma.

As for `O=S(=O)(c1ccccc1)n1cc2c(c1)-c1nc(Nc3ncccn3)sc1CC2`, the growth is 61.9% in the experiment with NCI-H23 lung; 25.9% in the experiment with NCI-H226 lung; 63.6% in the experiment with NCI-H322M lung; 22.1% in the experiment with HOP-62 NSCLC; 68.4% in the experiment with NCI-H460 lung; 22% with HOP-92 NSCLC. The growth is 55.3% in the experiment with NCI-H522 lung; 35.2% with A549/ATCC NSCLC; 18.3% with 786-0 renal; 61.9% in the experiment on COLO 205 colon; 34.6% in the experiment on DU-145 prostate; 73.8% in the experiment with K-562 leukemia. Besides, the growth in the experiment with MALME-3M melanoma is 50.3%; in the experiment with MDA-MB-231 breast, 52.5%; with RXF 393 renal it was 34.6%; in the experiment on SF-268 CNS, 66.3%; with SF-295 CNS, 67.3%; with SF-539 CNS, 35.6%. Moreover, the figures for the growth with UACC-257 melanoma and in the experiment on M14 melanoma were 50.4% and 45.8%, respectively.

With `COc1cc2c(c(OC)c1OC)CCC(c1cccc(C(=O)Nc3cccc(Cl)c3)c1)O2` (centres undefined), the growth is 85.8% with NCI-H23 lung; 65.6% with NCI-H226 lung; 51.7% in the experiment on NCI-H322M lung; 79.6% in the experiment with HOP-62 NSCLC; 85% in the experiment on NCI-H460 lung; 8.45% (active) in the experiment with HOP-92 NSCLC. Moreover, the growth in the experiment on NCI-H522 lung was 51.7%; in the experiment on A549/ATCC NSCLC, 61.6%; in the experiment on 786-0 renal it was 79.8%; in the experiment on COLO 205 colon it was 76.7%; with DU-145 prostate it was 81%; in the experiment with K-562 leukemia, 38.2%. Also, the growth with MALME-3M melanoma was 75.2%; in the experiment with MDA-MB-231 breast, 25.7%; with RXF 393 renal, 66.9%; in the experiment with SF-268 CNS, 72.1%; with SF-295 CNS, 65%; with SF-539 CNS it was 77.6%. The growth in the experiment on UACC-257 melanoma is 74.5%; in the experiment with M14 melanoma, 62.1%.

`CC1=C([Se]CC(OC(=O)CC[Se]c2ccccc2)C(=O)NC(C)(C)C)C(=O)c2ccccc2C1=O` (centres undefined): the growth with NCI-H23 lung is -45.6% (active); with NCI-H226 lung, -49.4% (active); in the experiment on NCI-H322M lung, -51.9% (active); with HOP-62 NSCLC, -36.1% (active); in the experiment on NCI-H460 lung, -49.2% (active); in the experiment with HOP-92 NSCLC, -74.5% (active). Further, the growth in the experiment on NCI-H522 lung was -38.7% (active); with A549/ATCC NSCLC, -1.39% (active); with 786-0 renal, -90.2% (active); in the experiment on COLO 205 colon it was -90.1% (active); in the experiment with DU-145 prostate it was -94.8% (active); in the experiment with K-562 leukemia, -11.3% (active). Further, the growth with MALME-3M melanoma is -57.2% (active); in the experiment on MDA-MB-231 breast, -41.7% (active); in the experiment on RXF 393 renal, -87.5% (active); in the experiment on SF-268 CNS it was -88.9% (active); with SF-295 CNS, -36.2% (active); in the experiment on SF-539 CNS, -99% (active). In addition, the growth in the experiment with UACC-257 melanoma was -87.3% (active); with M14 melanoma it was -77.8% (active).

For the compound `CC(C)(C)[Si](C)(C)OC1[C@@H](CNC(=O)NC(=O)NC(N)=O)O[C@@H](n2cnc3c(NC(=O)Nc4ccccc4)ncnc32)[C@H]1O[Si](C)(C)C(C)(C)C` (some centres undefined), the growth with NCI-H23 lung is 75.4%; with NCI-H226 lung, 69.4%; with NCI-H322M lung it was 87.1%; with HOP-62 NSCLC, 71%; in the experiment on NCI-H460 lung it was 27.4%; in the experiment on HOP-92 NSCLC, 92%. The growth in the experiment with NCI-H522 lung is 43.3%; with A549/ATCC NSCLC, 44.1%; in the experiment with 786-0 renal, 90.9%; in the experiment on COLO 205 colon it was 54.3%; with DU-145 prostate it was 58.9%; in the experiment on K-562 leukemia, 66.3%. Moreover, the growth in the experiment on MALME-3M melanoma was 79%; in the experiment on MDA-MB-231 breast, 83.7%; with RXF 393 renal, 71.6%; in the experiment on SF-268 CNS it was 66.4%; in the experiment on SF-295 CNS, 73.1%; in the experiment with SF-539 CNS, 95.4%. Moreover, the growth in the experiment on UACC-257 melanoma is 94%; in the experiment on M14 melanoma, 68%.

`COc1cc2c(cc1OCCCN1CCN(CCCOc3cc4c(cc3OC)C(=O)N3CC(F)(F)C[C@H]3C=N4)CC1)N=C[C@@H]1CC(F)(F)CN1C2=O`: the growth in the experiment with NCI-H23 lung is 54%; with NCI-H226 lung, 95.5%; in the experiment on NCI-H322M lung, 97.9%; in the experiment with HOP-62 NSCLC, 97.4%; in the experiment on NCI-H460 lung, 27%; in the experiment on HOP-92 NSCLC, 10.8%. The growth in the experiment with NCI-H522 lung is -14.3% (active); in the experiment with A549/ATCC NSCLC it was 94.4%; in the experiment on 786-0 renal it was 86.2%; with COLO 205 colon, 43.1%; in the experiment with DU-145 prostate it was 16.3%; in the experiment on K-562 leukemia, 36.5%. Besides, the growth is 89% with MALME-3M melanoma; 85.3% in the experiment with MDA-MB-231 breast; 86.2% in the experiment with RXF 393 renal; 14.6% in the experiment on SF-268 CNS; 30.6% in the experiment on SF-295 CNS; 51% with SF-539 CNS. The growth in the experiment with UACC-257 melanoma is 85.3%; in the experiment on M14 melanoma, 70.2%.

Values taken from PubChem BioAssay (NCI).
